# In PubChem BioAssay (NCI):
# The panel holds about 83,000 compounds, 20% with a hit somewhere; the sample as a whole holds those more often.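 96-well plates, one dose, 48 hours. Percent growth reported; active if below 10.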 Unmarked numbers belong to inactive results. Calls of active or inactive are those of the source.
# Tests used:
# Assay in all cases: NCI-60 one-dose screen, 48 h (100 = growth as untreated, 0 = no growth, -100 = all killed)
# Conditions in all cases: 10 µM unless noted
# SR leukemia = tested on: SR leukemia
# RPMI-8226 leukemia = tested on: RPMI-8226 leukemia
# OVCAR-8 ovarian = tested on: OVCAR-8 ovarian
# OVCAR-5 ovarian = tested on: OVCAR-5 ovarian
# OVCAR-4 ovarian = tested on: OVCAR-4 ovarian
# SK-OV-3 ovarian = tested on: SK-OV-3 ovarian
# IGROV1 ovarian = tested on: IGROV1 ovarian
# OVCAR-3 ovarian = tested on: OVCAR-3 ovarian
# HS 578T breast = tested on: HS 578T breast
# NCI/ADR-RES ovarian = tested on: NCI/ADR-RES ovarian
# T-47D breast = tested on: T-47D breast
# BT-549 breast = tested on: BT-549 breast
# MDA-MB-435 melanoma = tested on: MDA-MB-435 melanoma
# SW-620 colon = tested on: SW-620 colon
# MCF7 breast = tested on: MCF7 breast
# HCT-116 colon = tested on: HCT-116 colon
# HCC-2998 colon = tested on: HCC-2998 colon
# KM12 colon = tested on: KM12 colon
Structure (SMILES),growth (SR leukemia),growth (RPMI-8226 leukemia),growth (OVCAR-8 ovarian),growth (OVCAR-5 ovarian),growth (OVCAR-4 ovarian),growth (SK-OV-3 ovarian),growth (IGROV1 ovarian),growth (OVCAR-3 ovarian),growth (HS 578T breast),growth (NCI/ADR-RES ovarian),growth (T-47D breast),growth (BT-549 breast),growth (MDA-MB-435 melanoma),growth (SW-620 colon),growth (MCF7 breast),growth (HCT-116 colon),growth (HCC-2998 colon),growth (KM12 colon)
COc1ccc(C(O)c2cc3c(N)c(C(=O)Nc4cccc(OC)c4)sc3nc2C)cc1 (stereo not drawn),2.51% (active),6.06% (active),5.76% (active),23%,36.5%,19.5%,15.4%,0.638% (active),23.7%,13.7%,62.8%,26.5%,-9.54% (active),19.9%,17.8%,5.98% (active),5.05% (active),2.91% (active)
COc1ccc(-c2nc(SCCC(C)C)nc(N/N=C(/C)c3ccc(C)cc3)c2C#N)cc1,91.2%,88%,88.1%,85.4%,103%,95.7%,84.7%,102%,85.1%,89.8%,87.1%,91%,103%,95.2%,91.4%,93.2%,99%,93.5%
O=C1NC(=S)NC(=O)C1=Cc1cn(Cc2ccccn2)c2ccccc12,13.1%,91.2%,51.7%,-4.45% (active),80.8%,85.5%,11.3%,33.5%,81.9%,85.1%,89.8%,66.8%,21.3%,48.3%,34.6%,2.36% (active),54.2%,57.2%
Cc1ccc(C(=O)Nc2ccccc2C(=O)N/N=C(\c2ccccc2)c2ccccn2)cc1,16.8%,16%,19.5%,43.3%,9.94% (active),8.33% (active),24%,22.5%,68.3%,13.3%,13.4%,13.5%,28%,37.3%,11.9%,17.9%,29.7%,26%
Clc1ccc(N2N=C(c3cccc(Nc4ccncc4)c3)CC2c2ccc(Br)cc2)cc1 (stereo not drawn),1.87% (active),-2.67% (active),-18.7% (active),77.8%,0.0501% (active),85.7%,3.01% (active),37.7%,60.5%,39.6%,48.7%,116%,-83.1% (active),-68.1% (active),-51.5% (active),105%,-67.7% (active),-51% (active)
COc1ccc(/C=C(/c2ccccc2)[N+](=O)[O-])cc1,-19.1% (active),-28% (active),-7.29% (active),-59.6% (active),-59.5% (active),9.1% (active),-26.1% (active),-96.5% (active),14.4%,7.74% (active),-64.5% (active),-18.7% (active),-35.6% (active),-57.6% (active),-31.3% (active),-71.6% (active),-80.7% (active),-36.2% (active)
C=C(C)[C@@H]1CC[C@]2(CO)CC[C@]3(C)[C@H](CC[C@@H]4[C@@]5(C)CCCNC(C)(C)[C@@H]5CC[C@]43C)[C@@H]12,-40.4% (active),-36.9% (active),23.5%,75%,31.8%,92.2%,36.3%,44.4%,46.8%,44.8%,36.5%,77.1%,13.5%,-66.5% (active),-12.6% (active),-78.9% (active),-5.02% (active),23.2%
Cc1cc(NC(=O)c2cnc(N3CCN(CCOCCOCCOCCOCCC(=O)N[C@H](C(=O)N4C[C@H](O)C[C@H]4C(=O)N[C@@H](C)c4ccc(-c5scnc5C)cc4)C(C)(C)C)CC3)cn2)c2ncccc2c1,7.46% (active),-26.5% (active),20.7%,80.4%,14.7%,63.9%,-37.8% (active),-30.8% (active),6.9% (active),90.5%,20.2%,-37.3% (active),-68.3% (active),-39.9% (active),4.01% (active),-60.3% (active),-80.6% (active),-64.6% (active)
CN1CCN(c2c(F)cc(NC3=C(Cl)C(=O)c4ncccc4C3=O)cc2F)CC1,4.88% (active),67.1%,78.1%,105%,-87.8% (active),101%,57.4%,-28% (active),97.2%,89.7%,16.1%,106%,21%,-68.4% (active),-58.3% (active),-11.3% (active),108%,105%
CNC(=O)c1c(NC(=O)c2ccc(C(C)C)cc2)sc2c(CN(C)C)c(O)ccc12,-9.94% (active),22.5%,112%,106%,98.6%,99.7%,90.5%,99.3%,89.6%,91.3%,80.6%,87.9%,89.8%,17.2%,68.6%,46.1%,55.4%,66.2%
COc1cccc2c1C(=O)c1c(O)c3c(c(O)c1C2=O)C[C@@](O)(C(=O)CO)C[C@@H]3O[C@H]1C[C@H](N)[C@@H](O)[C@H](C)O1,-2.27% (active),6.05% (active),7.14% (active),15.2%,7.72% (active),7.22% (active),18.4%,-0.462% (active),-18.2% (active),70.5%,4.43% (active),-39% (active),-77.6% (active),0.619% (active),4.48% (active),5.25% (active),-22.8% (active),1.25% (active)
Cc1ccc2nc3c(cc2c1)CSc1nnc(-c2ccc[nH]c2=S)n1N3,83.3%,99.5%,100%,99.5%,109%,88.8%,82.7%,99.5%,96.3%,93.4%,90.8%,97.4%,88.2%,102%,94.4%,92.5%,107%,99.7%
O=C(Nc1nc(-c2ccccc2Cl)cs1)c1cc(-c2ccccc2)nc2ccc(Cl)cc12,21.9%,21.4%,19.2%,93.2%,76%,95.5%,59.7%,28.1%,76.4%,16.5%,74.1%,11.8%,8.05% (active),29.4%,25.8%,4.98% (active),95.5%,84.2%
COc1ccc(C(=O)c2cc3c(N)c(C(=O)Nc4cccc5ccccc45)sc3nc2C)cc1,-11.9% (active),5.61% (active),-5.04% (active),39.9%,37.2%,32%,23.8%,-7.2% (active),11.3%,8.37% (active),32.6%,45.1%,-6.84% (active),21.9%,19.4%,6.55% (active),20.8%,12.3%
CCN(CC)CCCC(C)Nc1cc(-c2cccc(OC(F)(F)F)c2)nc2ccc(N3CCCC3)cc12 (stereo not drawn),-31.6% (active),-37% (active),-5.79% (active),31.1%,34.8%,82%,29.9%,0.648% (active),-22.3% (active),13.4%,-19.3% (active),78.7%,-84.4% (active),-37.5% (active),-10% (active),-53.7% (active),-58.2% (active),7.78% (active)
COc1ccc(-c2nc(SC(C)C)nc(NNC(N)=O)c2C#N)cc1,25.8%,93.9%,96.9%,85.6%,94.6%,83.8%,72.4%,81%,78.9%,70.7%,84.8%,102%,3.51% (active),50.7%,84.3%,102%,88.9%,58.6%
